Whole data set: some 33,000 sequences, median “e-score” near -0.053, cut for the highest 2% near 0.38. The list comes from a sample in which the highest values are over-represented; it also holds similar and randomly drawn sequences.
molecular target: T1, SIX1 homeodomain (reference allele) (human, UniProt Q15475 108-198); assay: universal protein binding microarray; Universal all-10-mer PBM (8x60K, AMADID 030236), 300 nM GST-tagged protein, Alexa Fluor 488 anti-GST; buffer, salt, pH and temperature not stated (as in Berger); high values mean tight binding; settings: protein: ivt; tags: N-terminal GST; dsDNA, one strand shown
T1 sequence: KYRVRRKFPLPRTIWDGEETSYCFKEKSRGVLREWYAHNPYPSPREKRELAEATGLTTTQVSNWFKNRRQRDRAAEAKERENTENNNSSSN
Outline: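 Duplicate protein binding microarrays (universal 'all 10-mer', 8×60K format) were incubated with GST-tagged homeodomains at 300 nM final concentration. Binding was quantified as 8-mer E-scores with the Universal PBM Analysis Suite.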

Sequence	binding signal [E-score]
ATACTAAC	0.243 ± 0.00453
ATTTGATC	0.215 ± 0.0531
ATCACCAC	0.262 ± 0.0152
CTCGGATC	0.396 ± 0.0127
AAGAATAC	0.214 ± 0.0706
TACATATA	0.254 ± 0.00881
AGATATGA	0.291 ± 0.0439
GTCTACAC	0.152 ± 0.0214
GTATGCGA	0.225 ± 0.0379
ACCTATAT	0.195 ± 0.0849
TATTATCA	0.187 ± 0.0898
GAGATCGA	0.271 ± 0.0142
GACACTCC	0.258 ± 0.0239
CATATAGC	0.162 ± 0.0222
CAATACGC	0.198 ± 0.00389
CTACAGTA	0.152 ± 0.00721
CTGCGATA	0.342 ± 0.0342
ATCTTCCC	0.174 ± 0.0102
CCCTCTCA	0.17 ± 0.048
ATATCATC	0.46 ± 0.0219
ATCTGCCA	0.187 ± 0.0302
TAGTGATA	0.415 ± 0.0394
ATATAGGG	0.229 ± 0.0134
ACCTATCT	0.195 ± 0.01
CACCGGTG	0.196 ± 0.0172

Sequence	binding signal [E-score]
ATCTCAAT	0.183 ± 0.0808
ACACGGTA	0.188 ± 0.0434
AGGTATTG	0.29 ± 0.0429
CGCCTATC	0.218 ± 0.0337
ACCGAGAT	0.26507 ± 0.000212
GGCCGATA	0.29107 ± 0.000269
ACCATCCG	0.23 ± 0.0704
ACTCGTAT	0.205 ± 0.0218
ATCACTTC	0.3 ± 0.0422
CCCTGATA	0.36 ± 0.00422
GATCCAAA	0.207 ± 0.0442
CGATCCTC	0.333 ± 0.00326
AACTATAC	0.24 ± 0.0587
ACGTATCC	0.377 ± 0.0283
GATCCTAC	0.32 ± 0.0262
CGAGGGGA	0.164 ± 0.0583
ACGGATGA	0.211 ± 0.0174
ATCAAGAT	0.209 ± 0.0291
GAGATACA	0.332 ± 0.0042
GATACCCA	0.4758 ± 0.00303
TATGCATA	0.202 ± 0.0575
TAACCCGA	0.213 ± 0.0195
AGGATTAA	0.243 ± 0.0865
ACGGATCA	0.43 ± 0.0139
GGTGATGA	0.191 ± 0.0354

Sequence	binding signal [E-score]
ATCGCTGG	0.23 ± 0.00422
GAGATCAA	0.31 ± 0.0391
CCCGATCA	0.347 ± 0.0408
ATCAATCA	0.221 ± 0.00233
CGATAGCG	0.228 ± 0.0412
ATCATGTC	0.295 ± 0.0201
GTAGATCA	0.29 ± 0.0141
CCAATACC	0.324 ± 0.0157
ACAATACC	0.318 ± 0.028
CGTTAGTA	0.194 ± 0.00764
ATGTCTCA	0.2 ± 0.0211
GACCCGGC	0.183 ± 0.012
TATCTAGA	0.189 ± 0.00564
ATCGGCAT	0.205 ± 0.0425
GATCATAA	0.306 ± 0.00493
CAGGTAGA	0.15 ± 0.00481
GTGTCAAC	0.287 ± 0.0231
GGGGTGTA	0.387 ± 0.00837
ATCCGGGC	0.3565 ± 0.000735
GAGGGATC	0.397 ± 0.00899
AGGGGATG	0.201 ± 0.0454
ACTAGCCG	0.183 ± 0.0569
GGATACAC	0.405 ± 0.0186
ATAGATGA	0.287 ± 0.0197
ACACCTAA	0.261 ± 0.0204

Sequence	binding signal [E-score]
AGGGCGAT	0.284 ± 0.0121
AGGTATAG	0.262 ± 0.0777
GTTATACA	0.151 ± 0.064
AGACACCG	0.323 ± 0.0488
GAATAATC	0.209 ± 0.0094
ATATCGCG	0.422 ± 0.0273
AACGATAG	0.175 ± 0.0167
CGGGTGTC	0.439 ± 0.025
GTATTCCA	0.202 ± 0.0137
GGTGTCTA	0.35 ± 0.0308
ACATATAG	0.162 ± 0.052
CCGATCTA	0.2622 ± 0.00225
ATAGTGTA	0.205 ± 0.0143
CCGTCTAC	0.171 ± 0.0578
CGGATGCC	0.214 ± 0.0396
ATACCTAA	0.273 ± 0.0487
CTGTATAC	0.338 ± 0.0175
GGATTGGA	0.171 ± 0.00314
GACGTATC	0.42 ± 0.0354
AGGTGTTA	0.203 ± 0.0687
AGTATAGA	0.195 ± 0.0499
CTGGTATC	0.45 ± 0.00737
AGGTGTCA	0.45238 ± 0.000134
TACTATCA	0.325 ± 0.0557
CTGCTATA	0.194 ± 0.0359

Sequence	binding signal [E-score]
CCGTATCC	0.438 ± 0.0211
ATCCGGGA	0.295 ± 0.0471
AGAGTATA	0.262 ± 0.0847
ACACGGGC	0.179 ± 0.0209
CTATCCGA	0.33 ± 0.00993
CTATATCA	0.412 ± 0.033
GATATCAA	0.453 ± 0.0358
GGAGTATA	0.319 ± 0.0316
ATCTCCTG	0.298 ± 0.00608
CATGATCA	0.177 ± 0.0294
ACCAGGGT	0.189 ± 0.0407
ATATGGAT	0.371 ± 0.00838
CTGATCCA	0.357 ± 0.0346
ACACCGGA	0.364 ± 0.0193
ATACTAGG	0.275 ± 0.02
ATACCAAA	0.317 ± 0.0247
ACCGATAT	0.396 ± 0.00927
AACAATAT	0.253 ± 0.0623
CCTATCTC	0.227 ± 0.035
GCAGATAC	0.3749 ± 0.000573
ATGAGACC	0.295 ± 0.00298
CTGAGACC	0.261 ± 0.00696
GATCCTTA	0.342 ± 0.021
ATACCGAC	0.341 ± 0.0139
ACACCCAG	0.278 ± 0.0263

Sequence	binding signal [E-score]
CTGTGATA	0.39 ± 0.0381
AGATACTG	0.34203 ± 0.000156
AGTCTGAT	0.19 ± 0.0144
AATACATC	0.204 ± 0.0447
TATCTCAA	0.329 ± 0.0572
GAGACGGA	0.272 ± 0.0111
AGGGATAA	0.292 ± 0.0171
CATATCGG	0.401 ± 0.0215
ATACCCTA	0.452 ± 0.00588
GATATGAA	0.259 ± 0.0356
ACGGTATA	0.309 ± 0.0298
AGTATCAG	0.46 ± 0.0186
GGTGTCAC	0.476 ± 0.0116
CGGATCGA	0.34 ± 0.0821
GATCGTAC	0.274 ± 0.0438
CGATACCG	0.45 ± 0.0109
ATCACTCA	0.335 ± 0.0213
AGAGGTAT	0.399 ± 0.0394
ACTCCATC	0.162 ± 0.00629
ATCTACCG	0.23245 ± 0.00017
GGGATCCA	0.375 ± 0.0614
CTACTATA	0.153 ± 0.00888
CGGATGTA	0.151 ± 0.0426
GATCTTTA	0.164 ± 0.0165
AATACCTG	0.178 ± 0.0145

Sequence	binding signal [E-score]
CGACAGAA	0.153 ± 0.115
AAGATCGG	0.174 ± 0.064
ATTATCCA	0.176 ± 0.0268
TATCAGCA	0.327 ± 0.0344
CATACCCG	0.259 ± 0.0615
AGTATTAA	0.233 ± 0.112
TAGGGAGA	0.177 ± 0.0683
AGGGGATA	0.425 ± 0.000834
ACTGATCA	0.181 ± 0.00344
GATATGCC	0.427 ± 0.0454
GGCGGATA	0.403 ± 0.0134
GATAGTGA	0.231 ± 0.0159
AACACCCG	0.304 ± 0.00694
AGATCAGC	0.273 ± 0.00331
ACCCGGGA	0.311 ± 0.0112
GTGTCACA	0.375 ± 0.0203
AAGGATAC	0.405 ± 0.0292
ATCCCGAG	0.257 ± 0.025
AGGATCCC	0.379 ± 0.00668
GAGATAGC	0.161 ± 0.0517
AACGATCT	0.176 ± 0.00697
CGGTGATC	0.351 ± 0.0309
